697 NFkB inh = inhibitors of the PMA/ionomycin-induced NF-kB reporter in 697 B cells. 697 B-cell NF-kB luciferase reporter, 16 h. inhibition, % at 4 µM. actives 0.33% (n = 330,000); in the data active = inhibition above about 35%
Jurkat NFkB inh = inhibitors of the PMA/ionomycin-induced NF-kB reporter in Jurkat cells; PMA/ionomycin-induced NF-kB luciferase reporter, luminescence; inhibition, % at 4 µM; actives 0.53% (n = 330,000); in the data active = inhibition above about 50%
Beta apoptosis = beta cell apoptosis inhibition | INS-1E cytokine-induced death, ATP luminescence, 48 h; percent of positive-control rescue, neutral wells zero | protection from apoptosis, % (no concentration beside the values) | actives 0.8% (n = 300,000) | AID 435005;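 active = Every replicate reaches about 75%, or at least half do and their mean reaches it too, limit read from the data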;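 also: 0% = cytokine-treated negative control wells and 100% = positive control rescue; higher means more ATP so stronger rescue from cytokine killing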
Gli-Sufu antag = antagonists of Gli-Sufu signaling. Sufu-KO-LIGHT fibroblasts, Gli luciferase reporter luminescence. inhibition, % at 5 µM. actives 0.74% (n = 340,000). AID 588413;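 active = inhibition above about 55%, limit read from the data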;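 also: 0% = DMSO-treated cells and 100% = wells with medium but no cells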
Mdm2-MdmX inh = human Mdm2/MdmX binding inhibition. O15151+Q00987. SaOS-2 split-luciferase Mdm2/MdmX complementation, luminescence. inhibition, % at 8 µM. actives 3% (n = 330,000). AID 485346;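 active = inhibition of at least 50% at 8 µM in the primary screen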
Target sequence (O15151 whole entry, looked up): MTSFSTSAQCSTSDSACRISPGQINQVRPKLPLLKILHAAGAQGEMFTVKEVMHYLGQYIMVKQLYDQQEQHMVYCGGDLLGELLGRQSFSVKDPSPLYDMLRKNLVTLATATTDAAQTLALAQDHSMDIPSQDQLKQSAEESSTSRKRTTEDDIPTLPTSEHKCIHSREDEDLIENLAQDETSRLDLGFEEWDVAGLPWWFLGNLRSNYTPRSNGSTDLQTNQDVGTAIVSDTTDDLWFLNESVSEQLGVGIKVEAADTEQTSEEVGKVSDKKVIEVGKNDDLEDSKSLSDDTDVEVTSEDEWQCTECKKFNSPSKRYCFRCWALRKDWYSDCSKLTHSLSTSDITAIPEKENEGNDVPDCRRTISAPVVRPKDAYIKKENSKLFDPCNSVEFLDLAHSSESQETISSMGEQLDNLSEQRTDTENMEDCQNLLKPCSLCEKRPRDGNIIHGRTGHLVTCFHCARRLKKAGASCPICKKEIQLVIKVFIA
Target sequence (Q00987 whole entry, looked up): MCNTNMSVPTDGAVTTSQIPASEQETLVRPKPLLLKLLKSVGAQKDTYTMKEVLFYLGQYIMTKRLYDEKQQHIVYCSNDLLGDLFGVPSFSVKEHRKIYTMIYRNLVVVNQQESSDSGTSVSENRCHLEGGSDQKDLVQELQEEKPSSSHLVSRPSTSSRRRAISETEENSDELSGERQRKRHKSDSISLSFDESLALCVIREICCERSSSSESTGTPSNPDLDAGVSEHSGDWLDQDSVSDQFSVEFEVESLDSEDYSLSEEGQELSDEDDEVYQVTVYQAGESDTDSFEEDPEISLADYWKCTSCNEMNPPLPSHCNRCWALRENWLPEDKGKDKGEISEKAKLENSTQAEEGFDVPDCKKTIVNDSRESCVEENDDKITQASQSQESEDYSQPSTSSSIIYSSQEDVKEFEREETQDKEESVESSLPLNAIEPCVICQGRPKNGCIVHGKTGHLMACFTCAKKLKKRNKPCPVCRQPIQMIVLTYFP
CSC inhib = blocks cancer stem cells; cancer stem cell-like cells viability, luminescence; actives 1.1% (n = 300,000); AID 2717; inhibition, % at 7.5 µM; in the data active = inhibition above about 75%; tested in HMLE shEcad cells
Gli antag conf = Gli-SUFU antagonism confirmation, single concentration; shares compounds with Gli-Sufu antag; Sufu-KO-LIGHT cells, Gli luciferase reporter, luminescence; inhibition, % at 5 µM; actives 40% (n = 2,500); AID 602428;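 active = mean inhibition at 5 µM reaching about 45%, limit read from the data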;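 also: plate controls were DMSO-treated cells for no effect and wells lacking cells for full effect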
Gli cytotox = cytotoxic in Gli-SUFU antagonist counter-screen | actives 32% (n = 2,500) | cytotoxicity, % at 5 µM | shares compounds with Gli-Sufu antag | Sufu-KO-LIGHT cells cytotoxicity, ATP luminescence;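 active = mean cytotoxicity at 5 µM above about 25%, limit read from the data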;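 also: cells exposed to compound overnight for roughly 16 to 18 hours; plate controls were DMSO wells with cells for no effect and medium without cells for full effect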
Wnt3a cs = inhibits Wnt3a reporter, counter-screen for Gli-SUFU antagonists; shares compounds with Gli-Sufu antag; Wnt-LIGHT cells, Wnt3a-driven luciferase reporter, luminescence; inhibition, % at 6.25 µM; actives 20% (n = 2,500);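 active = mean inhibition above about 25%, limit read from the data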
Numbers without * were called inactive; ? = inconclusive; / = no result shown. Rows were chosen to be rich in hits. Some 4.5% of all compounds tested hit in one or more screens of this group.

SMILES	697 NFkB inh	Jurkat NFkB inh	Beta apoptosis	Gli-Sufu antag	Mdm2-MdmX inh	CSC inhib	Gli antag conf	Gli cytotox	Wnt3a cs
Cn1c(-c2ccccc2)cc2ccccc21	-8	-34	0	-3	6	4	/	/	/
N#Cc1ccccc1CSCCNC(=O)Cc1c(F)cccc1Cl	17	3	3	1	-13	3	/	/	/
Cc1ccc(NC(=O)c2cccc(S(=O)(=O)Nc3c(C)n(C)n(-c4ccccc4)c3=O)c2)cc1C	/	/	/	4	/	/	/	/	/
Cc1sc2ncnc(NCC3COc4ccccc4O3)c2c1C (stereo not given)	/	/	130*	77*	/	3	72*	34*	17
COc1ccc2nc3ccccc3nc2c1NC(=O)c1ccc(Cl)cc1Cl	-19	-5	-3	71*	6	-5	31	20	-26
Cc1ccc(NC(=O)Nc2ccon2)cc1	19	-37	/	-24	6	/	/	/	/
CC[N+](C)(CC)CCC(c1ccccc1)C1CCCCC1 (stereo not given)	5	1	105*	56*	25	-5	50*	18	-19
COc1ccc(-n2ncc3c2CC(C)(C)CC3NC(=O)CN2CCOC2=O)cc1 (stereo not given)	-14	13	-16	61*	19	-32	22	12	-10
O=C(N/N=C/c1cccc([N+](=O)[O-])c1)c1c[nH]c2ccccc12	-48	-55	15	-28	7	-5	/	/	/
CCN(CC)S(=O)(=O)c1cccc(C(=O)OC2CC(C)OC2=O)c1 (stereo not given)	12	12	-5	1	-15	-5	/	/	/
CC(Oc1ccc(Br)cc1)C(=O)Nc1ccc(S(=O)(=O)NC2=NCCCCC2)cc1 (stereo not given)	/	/	/	-1	/	/	/	/	/
COc1ccccc1NC(=O)Cn1cnc2sc(C(=O)Nc3cc(OC)c(OC)c(OC)c3)c(C)c2c1=O	-1	-7	1	3	29	-1	/	/	/
O=C(C[C@H]1C/C=C\CCC(=O)O[C@@H](c2ccccc2)CNC1=O)NCCO	20	-6	-1	-6	19	/	/	/	/
Cc1nc(N2CCCCCC2)c2ccccc2n1	-26	0	9	3	28	-9	/	/	/
O=S(=O)(c1ccc(Br)cc1F)N1CCC(O)CC1	/	/	/	-3	/	/	/	/	/
Cc1sc2ncnc(NCC(C)(C)N3CCOCC3)c2c1C	-37	35	85*	64*	32	-7	58*	27*	21
O=C(CSc1nc2c(sc3ccccc32)c(=O)n1CCCN1CCCC1)NCc1ccco1	1	-22	-9	18	25	18	/	/	/
COc1ccc(-c2noc(CCC(=O)Nc3ccc(C)c(C)c3)n2)cc1	14	-2	/	-2	-7	/	/	/	/
COC(=O)c1ccc(C(=O)OC)c(NC(=O)CSc2nnc(-c3ccccc3Cl)o2)c1	6	-10	-7	98*	-10	-8	10	17	-14
Cc1ccc(N(CC(=O)NCc2ccco2)C(=O)CCC(=O)Nc2ccccn2)c(C)c1	9	2	-5	-19	16	-5	/	/	/
COc1ccc(C2(c3ccc(OC(C)=O)cc3OC(C)=O)CC(c3ccccc3)NC(=S)N2)cc1 (stereo not given)	16	12	1	62*	-41	0	10	12	-13
CCCOc1ccc(C(=O)NC(=S)N2CCN(c3cc4c(cc3F)c(=O)c(C(=O)O)cn4CC)CC2)cc1	-11	9	4	27	9	/	/	/	/
O=C(Nc1ccccc1)C1=C[C@@H](C2CCCCC2)C[C@@H](OCCCCO)O1	-35	-40	0	68*	25	-15	80*	3	3
COc1ccc(C(=O)OCC(=O)Nc2c(C)n(C)n(-c3ccccc3)c2=O)cc1OC	3	-8	/	4	-1	/	/	/	/
CC(C)C[C@H]1CN=C(N(C)C)N1CCCCc1ccccc1	-36	23	10	61*	47	11	62*	24	23
SMILES	697 NFkB inh	Jurkat NFkB inh	Beta apoptosis	Gli-Sufu antag	Mdm2-MdmX inh	CSC inhib	Gli antag conf	Gli cytotox	Wnt3a cs
CCN(CC)Cc1cc2ccccc2c2c1COC2	24	15	/	94*	12	-2	13	8	-16
COc1ccccc1N1CCN(CC(O)c2c(C)[nH]c3ccccc23)CC1 (stereo not given)	16	-4	5	61*	15	1	20	21	-29
CC(Sc1nc2ccccc2c(=O)n1C)C(=O)N(C)C1CCCCC1 (stereo not given)	-51	23	50	72*	19	-15	61*	18	10
O=C(CSc1ccc2nnc(-c3ccccn3)n2n1)Nc1ccc(F)cc1F	-41	18	-1	3	-3	-16	/	/	/
COc1cc(/C=C/C(=O)Nc2ccc(S(=O)(=O)Nc3ncccn3)cc2)ccc1OCC#N	/	/	/	-3	/	/	/	/	/
COc1ccc(CNC(=O)CSc2ncn[nH]2)cc1	10	-18	-3	87*	-12	7	27	4	-1
CC1CCCN(CCCNC(=O)c2ccc(CS(=O)(=O)Cc3cccc(Cl)c3)o2)C1 (stereo not given)	12	-9	0	18	15	-1	/	/	/
CC(C)NC(=O)N(C)C[C@H]1Oc2ccc(NC(=O)Cc3ccccc3)cc2C(=O)N([C@H](C)CO)C[C@@H]1C	-3	-5	0	-3	-4	-19	/	/	/
CN(C)c1ccc(C(=O)N2CCNC(=O)C2CC(=O)Nc2ccc(F)cc2)cc1 (stereo not given)	4	13	0	95*	23	-6	17	3	-6
COc1ccc(C2=CN(Cc3ccccc3)CCC2=O)cc1	-12	1	-1	-20	-53	/	/	/	/
O=C(Cn1nnc(-c2ccc(Cl)cc2)n1)NCc1ccco1	-40	-17	-5	-5	-11	2	/	/	/
COc1ccc(Cl)cc1-c1nc(-c2ccc(NC(=O)c3ccncc3)cc2)no1	-24	3	9	6	6	-1	/	/	/
CC(C)N1CC(C(=O)Nc2cccc([N+](=O)[O-])c2)CC1=O (stereo not given)	4	-13	-1	-6	15	-11	/	/	/
O=C(N/N=C/c1ccccc1)c1ccc(CN2C(=O)c3cccc4cccc2c34)cc1	-4	-4	-5	2	8	49	/	/	/
COc1ccc(NCc2nnc(SCC(=O)Nc3nc(-c4ccccc4)cs3)n2-c2ccccc2)cc1	-28	18	?	6	49	-4	/	/	/
Cc1cccc(NC(=O)Cn2cc(C(=O)C3CC3)c3ccccc32)c1C	8	15	18	80*	14	-3	83*	33*	-13
